Compounds without any hit were thinned out: in the full panel of roughly 83,000, 20% have a hit.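 Cells were grown in 96-well plates and exposed to the test compound at a single concentration for 48 hours; results are reported as percent growth, with values below 10 considered active.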 Unmarked numbers belong to inactive results. Calls of active or inactive are those of the source.
How the values were obtained:
Test in all cases: NCI-60 one-dose screen, 48 h (100 = growth as untreated, 0 = no growth, -100 = all killed)
Conditions in all cases: 10 µM unless noted
NCI-H23 lung = tested on: NCI-H23 lung
NCI-H226 lung = tested on: NCI-H226 lung
NCI-H322M lung = tested on: NCI-H322M lung
HOP-62 NSCLC = tested on: HOP-62 NSCLC
NCI-H460 lung = tested on: NCI-H460 lung
HOP-92 NSCLC = tested on: HOP-92 NSCLC
NCI-H522 lung = tested on: NCI-H522 lung
A549/ATCC NSCLC = tested on: A549/ATCC NSCLC
786-0 renal = tested on: 786-0 renal
COLO 205 colon = tested on: COLO 205 colon

Compound | growth (NCI-H23 lung) | growth (NCI-H226 lung) | growth (NCI-H322M lung) | growth (HOP-62 NSCLC) | growth (NCI-H460 lung) | growth (HOP-92 NSCLC) | growth (NCI-H522 lung) | growth (A549/ATCC NSCLC) | growth (786-0 renal) | growth (COLO 205 colon)
C=C1C(=O)O[C@H]2[C@H]1CC/C(COC(=O)c1ccc(C#N)cc1)=C\CC[C@@]1(C)O[C@@H]21 | 54.4% | -0.563% (active) | 68.1% | 61.3% | 53.7% | -35.8% (active) | -89.6% (active) | 40.8% | 22.9% | -77.7% (active)
Cc1ccc(-c2nc3c(N=Nc4ccc(S(N)(=O)=O)cc4)c(N)nn3c(N)c2C#N)cc1 | 43.9% | 65% | 66.1% | 42.6% | 27.9% | 19.6% | 28.7% | 63.1% | 64.5% | 14.5%
CC(=O)Nc1ccc(OC(=O)c2ccccc2O)cc1 | 99.5% | 106% | 111% | 99.8% | 106% | 85% | 106% | 102% | 107% | 108%
COc1cc(NC(C)CCCN2C(=O)c3ccccc3C2=O)c2ncccc2c1OC (stereo not given) | 91.6% | 98.2% | 79.5% | 80.7% | 103% | 45.4% | 70.8% | 100% | 91.1% | 101%
COc1cc2nc(C(=O)N3CCCCC3)cc(Nc3ccccc3)c2cc1OC | 96.7% | 107% | 96.1% | 96% | 102% | 73.3% | 65.7% | 98.1% | 95.3% | 116%
CCCCCCCCCCCCCCCC(=O)NS(=O)(=O)OC[C@H]1O[C@@H](n2cnc3c(N)ncnc32)[C@H](O)[C@@H]1O | -39.5% (active) | -65.1% (active) | -46.2% (active) | -25% (active) | -10.1% (active) | -65.7% (active) | -33.3% (active) | 9.49% (active) | -69.6% (active) | -62.8% (active)
c1nc(SC2=NCCN2)c2[nH]cnc2n1 | 46.2% | 46.9% | 36.3% | 23.2% | 66.5% | 36.2% | 25% | 82.9% | 22.7% | 56.8%
CC(C)Cn1cnc2c3ccccc3nc(NCn3nc(-c4cc(Cl)cc(Cl)c4Cl)oc3=S)c21 | 80.4% | 99% | 91.6% | 66.4% | 110% | 50.7% | 74% | 99.9% | 75.5% | 97.5%
COC(=O)c1ccc2c(c1)Oc1ccc(Cl)cc1-c1cc(C)nn1-2 | 78.1% | 37.4% | 81.9% | 37.6% | 14% | 61.1% | 82.3% | 40.5% | 69.5% | 69.6%
CC(C)(C)NC(C1=CC(C)(C)c2ccccc2C1=O)c1ccccc1 (stereo not given) | 9.47% (active) | -68.6% (active) | -1.08% (active) | -13.8% (active) | -49.2% (active) | -50.8% (active) | -81.5% (active) | -9.21% (active) | -94% (active) | -91.5% (active)
CC1CCC(C(C)C)C(NN)C1 (stereo not given) | 106% | 88% | 91.2% | 96% | 108% | 110% | 70.9% | 80.6% | 98.8% | 103%
O=C(O)c1ccc(-c2nn(-c3ccc(C(=O)O)cc3)cc2/C=N/Nc2c(F)c(F)cc(F)c2F)cc1 | 96% | 103% | 99.9% | 99% | 114% | 115% | 89.2% | 97.7% | 112% | 111%
CCCCCCCCCCCCCCCCNc1ccccc1 | 102% | 99.8% | 83.8% | 105% | 105% | 97.7% | 64.6% | 59.7% | 81.4% | 113%
Cc1ccc(Cn2cc(COc3ccc4c5ccnc(C)c5n(CCCc5ccccc5)c4c3)nn2)cc1 | 84.3% | 98.9% | 90.6% | 87.1% | 103% | 68.6% | 66.4% | 94.2% | 85.9% | 92.2%
CCn1cc(/C=C2\Oc3cc(OCC#N)ccc3C2=O)c2cc(OC)ccc21 | 41.6% | 86.4% | 49.3% | 36.6% | 8.51% (active) | 71.2% | 56.7% | 41.1% | 38.3% | 8.22% (active)
CCCCCC/C=N/Nc1ccc([N+](=O)[O-])cn1 | 98.3% | 99.1% | 98.7% | 87.8% | 112% | 104% | 78.2% | 90.6% | 94.7% | 98%
C[C@@H]1CC2C3C[C@H](F)C4=CC(=O)C=C[C@]4(C)[C@@]3(F)[C@@H](O)C[C@]2(C)[C@@]1(O)C(=O)CO (stereo not given in full) | 105% | 70.5% | 94.6% | 101% | 96.2% | 80% | 91.9% | 68% | 109% | 99.3%
CN(C)c1ccc(/C=c2\s/c(=C\C(=O)C(C)(C)C)[nH]c2=O)cc1 | 98% | 101% | 86.7% | 101% | 104% | 94.5% | 78.1% | 79.7% | 93.2% | 97.7%
CCN(CC)CCN1C(=O)c2c(c3c4ccccc4[nH]c3c3[nH]c4ccccc4c23)C1=O | 85.6% | 86.6% | 66.6% | 64.7% | 69% | 86.4% | 69.4% | 82.2% | 83.6% | 75.8%
CCCC(=O)Oc1ccc(/C(=C(\C)c2ccc(OC)cc2)c2ccc(OCCN3CCCCC3)cc2)cc1 | 79.3% | 83.5% | 89.7% | 86.1% | 87.1% | 69% | 78.9% | 76.8% | 67.1% | 67.6%
COc1ccccc1N1CCN(CCCOc2ccc(OCCCN3CCN(c4ccccc4OC)CC3)c(C(=O)c3cc(OC)c(OC)c(OC)c3)c2)CC1 | 95.4% | 111% | 96.5% | 113% | 115% | 94.2% | 106% | 109% | 105% | 99.5%
CCn1c(C)nc([N+](=O)[O-])c1Sc1nc(N)nc2nc[nH]c12 | 28.8% | 44.3% | 50.9% | 24.9% | 10.7% | 54.9% | 42.6% | 53.9% | 24.6% | 67.9%
COc1ccccc1NC(=O)COc1ccc(/C=C2/Oc3cc4occc4c(OC)c3C2=O)cc1OC | 97.1% | 101% | 115% | 101% | 114% | 99.1% | 86.9% | 96.6% | 96.1% | 114%
N#Cc1c(N)nc2c(c1N)C(c1ccc(Cl)cc1)C1=C(CCCC1=O)N2c1sc2c(c1C#N)CCCC2 (stereo not given) | 91.2% | 89.2% | 83.5% | 80% | 97.3% | 62% | 84.3% | 90.1% | 80.1% | 96.2%
NS(=O)(=O)c1ccc(Nc2nc(O)c(/C=C3\C=Nc4ccccc43)s2)cc1 | 92% | 99.6% | 90.7% | 97.5% | 98.6% | 114% | 92% | 90.4% | 106% | 122%
CN1C(=O)C2(SCC(C(=O)NCC(=O)OC(C)(C)C)N2C(=O)C2CCCCC2)c2ccccc21 (stereo not given) | 94.4% | 91.6% | 95.3% | 95% | 102% | 85.8% | 80.9% | 95.2% | 94.7% | 99.9%
Cc1ccn2cc(Cc3cc(=O)oc4c3ccc3ccccc34)c(=O)nc2c1 | 96.6% | 96.6% | 101% | 91.7% | 106% | 98.8% | 75.1% | 89.9% | 95.5% | 102%

— PubChem BioAssay (NCI)
